Laboratory results: PubChem BioAssay (NCATS)
Results filed as inconclusive are left out. A call without a number means that no potency is given here. Calls of active or inactive are those of the source. The call rests on the fitted dose curve; in most records, active means well fitted curve in the direction sought with a large enough effect; inconclusive means small, poorly fitted or top-dose-only effect, or another doubt; inactive means no such curve, though single readings can be large; an effect the other way counts as inactive or inconclusive.

How the values were obtained:
[1] = biological target: Aldehyde dehydrogenase, mitochondrial (Homo sapiens) (UniProt P05091); test: qHTS for Inhibitors of the Aldehyde Dehydrogenase Family (ALDH2) Primary screen (AID 2061308); conditions: ALDH2 enzyme inhibition qHTS, 1536-well; series mostly up to 56 µM; further: nearly all actives have a fitted effect of over 55% in size
[2] = biological target: Retinaldehyde dehydrogenase 3 (Homo sapiens) (UniProt P47895); test: qHTS for Inhibitors of the Aldehyde Dehydrogenase Family (ALDH1A3) Primary screen (AID 2061315); conditions: ALDH inhibition qHTS; series mostly up to 56 µM

| Compound | Potency [1] | Potency [2] |
| --- | --- | --- |
| COc1cccc(-n2cnc3cc(C(=O)N4CCCCC4)ccc32)c1 | inactive | inactive |
| Cc1ccc(Cn2ncc3c4sc(C)cc4n(C)c3c2=O)c(C)c1 | inactive | inactive |
| CN(CCc1cnc[nH]1)c1ncnc2ccc(-c3ccc4c(c3)OCO4)cc12 | inactive | inactive |
| CCNC(=O)C1CCN(C(=O)C(C)(C)NC(=O)Nc2ccccc2Cl)CC1 | inactive | inactive |
| O=C(Cc1ccccc1)Nc1nnc(-c2ccncc2)s1 | inactive | inactive |
| Cc1cc2c(s1)c1cnn(Cc3ccc(F)c(C)c3)c(=O)c1n2C | inactive | inactive |
| COc1cc(Cn2ncc3c4sc(C)cc4n(C)c3c2=O)cc(OC)c1 | inactive | inactive |
| CC(C)(C)NS(=O)(=O)c1cccc(-c2nnc(SCc3ccc(C(=O)O)cc3)n2-c2ccccc2)c1 | inactive | inactive |
| CN(Cc1ccc(-c2ccccc2)cc1)c1nc(-c2ccccc2C(F)(F)F)nc2ccccc12 | inactive | inactive |
| CCOc1ccc(C(=O)Nc2ccc(-c3nc4ccccc4[nH]3)cc2)cc1[N+](=O)[O-] | inactive | inactive |
| O=C(CSc1nnc(-c2cccc([S+](=O)([O-])N3CCCC3)c2)n1-c1ccccc1)Nc1cccc(F)c1 | inactive | inactive |
| N#Cc1cc(NC(=O)Nc2nnc(-c3ccncc3)s2)ccc1Cl | inactive | inactive |
| Cc1cc2c(s1)c1cnn(Cc3cccc(F)c3F)c(=O)c1n2C | inactive | inactive |
| FC(F)(F)c1ccccc1-c1nc(NCc2cccs2)c2ccccc2n1 | inactive | inactive |
| COC(=O)Nc1sc2c(c1C(N)=O)CCCC2 | inactive | inactive |
| CCOc1ccc(C(=O)Nc2ccc(-c3nn[nH]n3)cc2)cc1[N+](=O)[O-] | inactive | inactive |
| CC(=O)c1cccc(NC(=O)c2cnn3c(C)cc(C)nc23)c1 | inactive | inactive |
| O=C(c1ccccc1O)N(Cc1ccccc1)Cc1ccccc1 | inactive | inactive |

| Compound | Potency [1] | Potency [2] |
| --- | --- | --- |
| Cc1cccc(-n2cnc3cc(C(=O)NC(C)(C)C)ccc32)c1 | inactive | inactive |
| C/C=C(/C)C(=O)O[C@H]1C=C(CO)C(=O)[C@H](OC(=O)/C(C)=C/CO)[C@H]1C(C)C | inactive | inactive |
| CCN(CC)C(=O)c1cc(S(=O)(=O)Cc2ccccc2)c(N2CCC(c3ccccc3)CC2)cc1N(CC)CCN(C)C | inactive | inactive |
| O=[N+]([O-])c1ccc(-c2nc(Nc3ccc(F)c(F)c3)c3ccccc3n2)cc1 | inactive | inactive |
| Cc1ccc(OCCn2c(CCNC(=O)c3cccc(Br)c3)nc3ccccc32)cc1 | inactive | inactive |
| CN1CCN(Cc2cc(COCc3ccccc3)c3cccnc3c2O)CC1 | inactive | inactive |
| Cc1cc(NS(=O)(=O)c2ccc(NC(=O)Cc3ccc(Cl)c(F)c3)cc2)no1 | inactive | inactive |
| COC(=O)c1ccc(OC(C)=O)c2ncccc12 | inactive | inactive |
| CC1(C)CC[C@]2(C(=O)OC3OC(CO)C(O)C(O)C3O)CC[C@]3(C)C(=CCC4[C@@]5(C)CC[C@H](OC6OC(C(=O)O)C(O)C(O)C6O)C(CO)(CO)C5CC[C@]43C)[C@@H]2C1 (some centres not stated) | inactive | inactive |
| C(=C\c1cccs1)/c1cccnc1 | inactive | inactive |
| CCCCNC(=S)NCCCc1cnc[nH]1 | inactive | inactive |
| N#Cc1nc(Nc2ccc(C(F)(F)F)cc2)nc(NC2CCCC2)n1 | inactive | inactive |
| O=C1CCCC2=C1C(c1[nH]ncc1Cl)N=C(Nc1cccnc1)N2 (configuration not stated) | inactive | inactive |
| NS(=O)(=O)c1ccc(Cc2c(-c3cccc(-c4ccccc4)c3)nn(-c3nc(C(=O)O)cs3)c2C2CC2)cc1 | inactive | inactive |
| Cc1cccc(-n2cnc3cc(C(=O)N4CCC(C#N)CC4)ccc32)c1 | inactive | inactive |
| NC(=O)c1c(NC(=O)C2CCCO2)sc2c1CCCC2 (configuration not stated) | inactive | inactive |
| FC(F)(F)c1ccccc1-c1nc(NCc2ccc(-c3ccc(Cl)cc3)cc2)c2ccccc2n1 | inactive | inactive |
| Cc1ccc(NS(=O)(=O)c2cccc(C(=O)Nc3nc(-c4ccccc4)cs3)c2)cc1 | inactive | inactive |
